Screening results (PubChem BioAssay)
LASV entry inh: inhibitors of Lassa virus binding or cell entry. Lassa virus pseudotype entry inhibition, cell reporter. Potency, µM (series often up to 37.9 µM), without a hit: at the highest dose activity change, negative = inhibition, actives largely listed as inhibitors. actives 1.2% (n = 300,000); calls by dose curve; tested in HEK293 cells; also: potency is read from the fitted curve at half-maximal effect; nearly all actives have a fitted effect of over 50% in size
FMDV inh: blocks foot and mouth disease virus; actives 1.2% (n = 410,000); Potency, µM (top dose mostly 57.9 µM), for the others: top-dose activity change, negative = inhibition, usual class: inhibitors; FMDV antiviral cell-based qHTS; AID 1159524; calls by dose curve; tested in HEK293T cells; also: read-out not given here; potency is read from the fitted curve at half-maximal effect; nearly all actives have a fitted effect of over 45% in size
Marburg entry inh: Marburg virus entry inhibition; actives 1.8% (n = 300,000); Marburg virus pseudotyped entry inhibition, cell reporter; AID 540276; Potency, µM (series often up to 37.8 µM), for the others: at the highest dose activity change, negative = inhibition, hits mostly inhibitors; calls by dose curve; tested in HEK293 cells; also: potency is read from the fitted curve at half-maximal effect
HCMV inh: blocks human cytomegalovirus replication | AID 1259415 | activity change, negative = inhibition, % at 57.5 µM | actives 4.5% (n = 410,000) | HFF cells, HCMV-luciferase reporter, 72 h; active compounds read low; in the data active = activity change below about -60%; inconclusive = no clear call, values can overlap the other calls; inactive = above about -39%
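After 16 h attachment at 37C, HFF cells received test compound and HCMV-luciferase (1 PFU/cell); reporter luminescence read 72 h later, data normalized against buffer-only and known inhibitor Salinomycin.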
An asterisk follows results filed as active; ? = inconclusive; · = no result shown; [ ] = remark or other dose. This is a sample that favours compounds with a hit; in the whole collection about 6.2% have one here. % is scaled to controls: 0 for no effect and ±100 for the full control effect.

SMILES	LASV entry inh	FMDV inh	Marburg entry inh	HCMV inh
O=C(NCc1ccc(C(F)(F)F)cc1)O[C@H]1CC[C@@]23CCCN2C(=O)CCC[C@H]3[C@H]1Cc1ccccc1	·	·	·	0
COCCNC(=O)C1CCCN(C(=O)c2cc(-c3cccs3)oc2C)CC1 (stereo unspecified)	·	-21%	·	-67*
CC(=O)Nc1cccc(NC(=O)c2cc(-c3cccnc3)nc3ccc(Br)cc23)c1	-12%	0%	?	-28
Cn1c(=O)c2c(nc(Cl)n2Cc2ccc(Cl)c(Cl)c2)n(C)c1=O	-6%	?	1%	27
C=Cn1cc[n+](CC(=O)c2ccc(-c3ccccc3)cc2)c1	-24%[46.1 µM]	-22%	12%[46.1 µM]	-63*
O=C(O)COc1ccccc1/C=N/NC(=O)c1cc(-c2ccc(Cl)cc2)nc2ccccc12	-25%	-13%	3%[46.1 µM]	0
COc1ccc(Cl)cc1-c1noc([C@@H]2O[C@H](CO)[C@H](O)[C@H](O)[C@H]2O)n1	·	-25%	·	-73*
Cc1ccc2c(c1)c1c(n2CC(O)CN2CCCCCC2)CCCC1 (stereo unspecified)	?	-28%	6.3µM*	-77*
C=CCNC(=S)/N=c1/ccccn1CCC	·	-7%	5%	-107*
COc1ccc(S(=O)(=O)N2CCOCC2)cc1NC(=O)CN1CCCC1	23%	-11%	?	-9
NC(=O)CC(NC(=O)c1ccccc1)c1ccc(N2CCCCCC2)c([N+](=O)[O-])c1 (stereo unspecified)	·	-9%	·	-22
O=C1C2CCCN2C(c2cccs2)N1c1ccc(Cl)cc1 (stereo unspecified)	7.3µM*	13%	?	-74*
CC(C)c1ccc(/C=N/n2c(COc3ccccc3)n[nH]c2=S)cc1	1.6µM*	-8%	?	27
O=C(Nc1ccccc1)C1C2CCC3C(CCC21)C3(Cl)Cl (stereo unspecified)	?	-5%	0%	-20
COc1ccc(-n2cc(-c3ccc4c(c3)OCO4)n(CC(=O)Nc3cccc(C)c3C)c2=O)c(OC)c1	?	?	?	-86*
Cc1cnc(CNc2ccnc(-c3cccc(C#N)c3)n2)cn1	·	0%	·	·
O=C(Cc1nc(-c2ccc([N+](=O)[O-])cc2)cs1)Nc1ccccc1	-2%	?	4%	-92*
O=C(NCc1ccccc1)C1C(c2ccc3c(c2)OCO3)=Nc2ccccc2N1C(=O)c1ccco1 (stereo unspecified)	·	40%	·	-62*
COc1cc(-c2nnc(SC/C=C/c3ccccc3)n2N)cc(OC)c1OC	0%	?	?	24
COC(=O)c1ccccc1NC(=O)C(C)n1nc(C)c2c(C)n(-c3ccccc3)nc2c1=O (stereo unspecified)	·	0%	·	?
c1ccc(Nc2nc(N3CCCCC3)nc(N3CCNCC3)n2)cc1	?	·	7.3µM*	16
CN(C)C(=O)c1ccc(NC(=O)COc2cccc3c2OC(C)(C)C3)cc1	5%	-13%	-1%	-101*
C=C1CCC[C@]2(C)C[C@H]3OC(=O)C(CN4CCCCC4CO)[C@H]3CC12 (stereo partly specified)	-25%	?	11µM*	-92*
COc1ccc(CN(C)c2ccc(-c3nc(-c4ccccc4)no3)cc2[N+](=O)[O-])cc1	2%[46.1 µM]	34%	-5%[46.1 µM]	72
Cc1ccc(NC(=O)c2nn(C34CC5CC(CC(C5)C3)C4)cc2[N+](=O)[O-])cc1	-18%	57%	?	-76*
SMILES	LASV entry inh	FMDV inh	Marburg entry inh	HCMV inh
CCCCOc1ccc(C(=O)C(CN2CCOCC2)c2ccccc2)cc1 (stereo unspecified)	?	18µM*	?	-107*
Cc1ccc(Cl)cc1N1CCN(C(=O)CCC(=O)O)CC1	6%	-6%	20%	?
CC(=O)c1cccc(NC(=O)Nc2ccccc2)c1	2%[46.1 µM]	39%	?	8
C=CCN1[C@@H](CC(C)C)COc2cccc(NCCCN3CCOCC3)c2S1(=O)=O	·	·	·	-19
O=C(NC(=S)Nc1cc(-c2nc3ccccc3[nH]2)ccc1Cl)c1ccc2c(c1)OCO2	?	?	-27%	-76*
O=C(OCc1cccnc1)C1=Cc2ccccc2OC1	1%	25%	-24%[46.1 µM]	-103*
CC(=O)Nc1ccc(NS(=O)(=O)c2cc([N+](=O)[O-])ccc2C)cc1	-1%	13%	8%[46.1 µM]	-71*
c1ccc2c(c1)CCC[C@H]2C1=NCCN1	·	·	31%	·
Cc1ccc(CNC(=O)CN(Cc2cccs2)C(=O)C2(C)CC(=O)N=C3C=CC=CN32)cc1 (stereo unspecified)	8%	-9%	4%	-77*
CC(C)(C)S(=O)N1Cc2ccc(CO)cc2[C@H]1CCO (stereo partly specified)	·	-14%	·	17
COc1ccc(C23CC4CC(CC(C4)C2)C3)cc1C(=O)NCCN(C)C	·	-19%	·	-70*
COc1cc(C2NCC(c3ccc(Cl)cc3Cl)c3c2[nH]c2ccccc32)cc(OC)c1OC (stereo unspecified)	?	-28%	16µM*	?
COc1ccc2c(Sc3ccccc3)c(C(=O)NCC(C)c3ccccc3)[nH]c2c1 (stereo unspecified)	11%[46.1 µM]	51%	1%[46.1 µM]	-10
CCN(CC)S(=O)(=O)c1cccc(C(=O)N/N=C/c2ccc(O)c(O)c2O)c1	6%	?	1%	34
CCCS(=O)(=O)c1nc(S(=O)(=O)c2ccc(C)cc2)c(N(CC)CC)s1	2%[46.1 µM]	3%	-20%[46.1 µM]	?
COc1ccc(CN2CCN(Cc3ccccc3OC)CC2)cc1	·	-23%	·	9
O=S(=O)(NCC1CCCO1)c1ccc(-c2ccc(S(=O)(=O)NCC3CCCO3)cc2)cc1 (stereo unspecified)	·	-25%	-38%[46.1 µM]	-93*
CCc1ccc(CNC(=O)c2c(C)oc3ncnc(N4CCOCC4)c23)cc1	23%[46.1 µM]	?	·	-61*
COc1cccc(-n2c(SC)nnc2C2CCN(Cc3cccc(OC)c3O)CC2)c1	·	-17%	·	·
O=C(c1cccc(S(=O)(=O)N2CCN(c3ccccc3)CC2)c1)N1CCCC(C(F)(F)F)C1 (stereo unspecified)	?	?	?	-91*
CCOc1ccc(-c2c(C)n(-c3ccc(OCC)cc3)c3[n+]2CCCCC3)cc1	?	?	?	-95*
COc1cccc(-c2ccc3c(c2)O[C@@H](CN(C)C(=O)C2CCOCC2)[C@H](C)CN([C@H](C)CO)S3(=O)=O)c1	·	5%	·	-7
O=C1C=C2C(=CCOC2O)O1 (stereo unspecified)	·	14µM*	·	·
O=C(Cn1c(=O)n(Cc2ccc3c(c2)OCO3)c(=O)c2oc3ccccc3c21)Nc1ccccc1F	5%[46.1 µM]	5%	·	-19
CCN(CC)CCN(C)C(=O)c1ccc(-c2ccccc2)nc1N(C)C	·	-2%	·	·
COc1ccc(Nc2cc(C(=O)NCc3ccccc3)c3ccccc3n2)cc1	-6%[46.1 µM]	5%	?	?
COc1ccc(-c2nc3cc(NC(=O)CSc4ccc(C)cc4)ccc3o2)cc1	?	19%	?	78
N#C/C(=C(/O)COC(=O)CSc1ccc(Cl)cc1)c1nc2ccccc2[nH]1	9%	?	-13%	-81*
CC(=O)Nc1ccc(NC(=O)C2CCC(N3C(=O)C4C5C=CC(C6CC56)C4C3=O)CC2)cc1 (stereo unspecified)	·	-16%	·	15
CCCCOc1ccc(-c2c(C#N)c(N)nc(SCC(N)=O)c2C#N)cc1	4.5µM*	?	?	33
